From PubChem BioAssay
RAD54 branch: inhibitors of human RAD54 branch migration. RAD54 Holliday junction branch migration, FAM/BHQ fluorescence. inhibition, % at 10.4 µM. 360,000 compounds, 0.14% hits;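 active means mean normalized replicate activity at least 40 and at least half of replicates scoring 40 or more; inconclusive means only one of the two criteria met; inactive means mean below 40 and under half of replicates reaching 40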;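 further: inhibitors cause a drop in the FAM fluorescence signal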
F508del corr: CFTR F508del correction in bronchial cells. CFBE cells, YFP halide quenching; stimulated with forskolin plus potentiator P3; % fluorescence drop versus neutral controls. activity (quench increase), % at 7.58 µM. 350,000 compounds, 0.36% hits;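 active means mean added fluorescence quench of at least 8% versus neutral control, with both replicates also reaching 8%; inconclusive means only one of the mean or replicate conditions met; inactive means mean below 8% and not both replicates reaching 8%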;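 further: cells transiently co-express mutant CFTR-F508del with the halide-sensitive YFP; corrector assay measuring rescue of mutant channel to the surface after 24 h compound exposure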
N-glyco inh: N-linked glycosylation inhibition. D54 ERlucT glycosylation luciferase reporter, 24 h; percent of 100 nM tunicamycin response. reporter increase, % at 12.5 µM. 360,000 compounds, 0.23% hits;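 active means mean luciferase reporter signal, scaled so untreated is 0 and the glycosylation-blocking control 100, at or above a set limit in every replicate; inconclusive means mean reaches the limit but not every replicate does; inactive means mean below the limit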;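 further: luciferase carries N-glycosylation sites so blocking glycosylation raises the light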
dFosB activator: enhances mouse delta FosB homodimer DNA binding. P13346. activation, % at 25 µM. 340,000 compounds, 0.99% hits. AID 493131. purified delta FosB, TAMRA-CDK5 oligo fluorescence polarization; percent of positive-control signal above neutral wells;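 active means mean activation above about 17%, with every replicate also reaching it, limit read from the data, passing the limit was not always enough; inconclusive means only one of the two conditions met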
PvdQ inh: P. aeruginosa PvdQ acylase inhibition; purified PvdQ acylase, fluorescence plate reader; inhibition, % at 10 µM; 340,000 compounds, 0.063% hits; AID 488965; in the data active means inhibition above about 30%, passing the limit was not always enough; inconclusive means no clear call, values can overlap the other calls
RAD52 anneal inh: blocks human RAD52 DNA annealing; P43351; recombinant RAD52 DNA annealing, FRET fluorescence; inhibition, % at 18.7 µM; 360,000 compounds, 0.46% hits; AID 651710;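 active means every replicate showing at least 50% inhibition; inconclusive means mean inhibition at least 50% but not in every replicate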
Target sequence (P43351 whole entry, looked up): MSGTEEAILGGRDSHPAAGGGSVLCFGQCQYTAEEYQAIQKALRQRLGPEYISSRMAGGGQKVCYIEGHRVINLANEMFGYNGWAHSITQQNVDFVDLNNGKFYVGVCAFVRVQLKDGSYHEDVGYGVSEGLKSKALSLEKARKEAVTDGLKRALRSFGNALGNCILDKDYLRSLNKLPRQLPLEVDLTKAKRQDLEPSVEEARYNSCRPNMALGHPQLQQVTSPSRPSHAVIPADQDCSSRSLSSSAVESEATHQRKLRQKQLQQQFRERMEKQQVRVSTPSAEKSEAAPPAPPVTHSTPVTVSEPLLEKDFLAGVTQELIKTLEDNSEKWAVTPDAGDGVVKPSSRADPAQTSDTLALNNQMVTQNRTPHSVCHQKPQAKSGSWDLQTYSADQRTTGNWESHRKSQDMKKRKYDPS
Large screens that a line does not name were inactive; ! = not active in a repeat. An excerpt weighted towards active compounds, which were near 1.5% of everything screened.

O=S(=O)(c1cccc(Cl)c1)N1[C@@H]2CNC[C@H]1C2c1ccc(-c2cccc(F)c2)cc1 (stereo partly specified)	RAD52 anneal inh 54.4! (no result: RAD54 branch, N-glyco inh, dFosB activator, PvdQ inh)
COc1ccc(Cl)cc1Nc1nc(N)c2ccccc2n1	none
COc1ccc2c3c([nH]c2c1)[C@H](CO)N(C(=O)c1ccccc1)CC31CCN(C(=O)Nc2cccc(F)c2)CC1	none (no result: RAD54 branch, N-glyco inh, dFosB activator, PvdQ inh, RAD52 anneal inh)
O=C(NC1CCCCC1)N[C@H]1CC[C@H](CCNS(=O)(=O)c2ccc(Cl)cc2)O[C@H]1CO	none (no result: N-glyco inh, dFosB activator, PvdQ inh)
C[C@@H]1CN([C@@H](C)CO)C(=O)c2cc(NC(=O)Nc3cccc4ccccc34)ccc2O[C@@H](C)CCCCO[C@@H]1CN(C)Cc1ccc2c(c1)OCO2	F508del corr 8.8 (no result: N-glyco inh, dFosB activator, PvdQ inh, RAD52 anneal inh)
CC(=O)OC1CCC2(C)C(=CCC3C2CCC2(C)C3CC3ON=C(C)C32)C1 (stereo unspecified)	F508del corr 11
CCN(c1cccc(C)c1)S(=O)(=O)c1ccc(-c2cc(C)no2)s1	F508del corr 9.2
N#C[C@@H]1[C@@H](c2ccc(-c3ccc(F)cc3)cc2)[C@H](CO)N1c1nc(-c2ccccc2)cs1	none (no result: N-glyco inh, dFosB activator, PvdQ inh)
CN(CCNC(=O)c1c[nH]c2c1ccc1ccccc12)CCNC(=O)c1c[nH]c2c1ccc1ccccc12	dFosB activator 43.6 (no result: RAD54 branch)
O=C(CSc1nnnn1-c1ccccc1)Nc1ncc(Cc2cccc(Cl)c2Cl)s1	dFosB activator 77 (no result: RAD54 branch, F508del corr)
CN(C)c1ccc2c(c1)[C@@H]1C[C@@H](CC(=O)NCCN3CCCCC3)O[C@H](CO)[C@@H]1O2	RAD54 branch 55.3 (no result: N-glyco inh, dFosB activator, PvdQ inh)
COc1cc2c(cc1OC)CN(c1nc(-c3cccnc3)nc3ccccc13)CC2	dFosB activator 34
CN1CCN(C(=O)C[C@@H]2C=C[C@@H](NC(=O)Nc3ccccc3F)[C@H](CO)O2)CC1	none (no result: N-glyco inh, dFosB activator, PvdQ inh)
C=CCNC(=O)[C@@H]1[C@H]2C(=O)O[C@H](c3ccccc3)[C@H](c3ccccc3)N2[C@H](c2ccc(O)cc2)[C@@]12C(=O)N(C(=O)OCCOC)c1ccc(C#Cc3ccc(OC)cc3)cc12	none (no result: N-glyco inh, dFosB activator, PvdQ inh)
O=C(Nc1cc(Cl)ccc1N1CCOCC1)c1ccc(Br)o1	none
Oc1cccc(Nc2nc(O)c(/C=C3\C=Nc4ccccc43)s2)c1	dFosB activator 52.8
OC[C@@H]1CCCN1Cc1cn(-c2ccccc2)nc1-c1ccc2c(c1)OCO2	none
COCC(=O)N1CC2(CN(C(=O)NC(C)C)C2)c2c(n(C)c3cc(OC)ccc23)[C@H]1CO	none (no result: RAD54 branch, N-glyco inh, dFosB activator, PvdQ inh, RAD52 anneal inh)
Cc1ccc(/C=N/NC(=O)c2ccc3c(c2)OCCO3)s1	none (no result: RAD54 branch)
C=C1CC(/C=C/c2cc(OC)c(OC)c(OC)c2)OC1=O (stereo unspecified)	none (no result: RAD54 branch, N-glyco inh, dFosB activator, PvdQ inh)
CCOc1ccc(N(C)S(=O)(=O)c2ccc(-c3cc(C)no3)s2)cc1	none
O=C(C[C@@H]1CC[C@@H]2[C@H](COC[C@H](O)CN2C(=O)C2CC2)O1)NCc1ccccc1Cl	none (no result: N-glyco inh, dFosB activator, PvdQ inh)
O=C(/C=C/c1ccc([N+](=O)[O-])cc1)/C=C/c1ccco1	N-glyco inh 30.9
CC(C)c1c(C(=O)Nc2ccccc2)c(-c2ccccc2)c(-c2ccc(F)cc2)n1CC[C@@H](O)C[C@@H](O)CC(=O)O	N-glyco inh 80 (no result: F508del corr, dFosB activator, PvdQ inh)
CC(C)CC#Cc1cnc2c(c1)C(=O)N([C@H](C)CO)C[C@H](C)[C@H](CN(C)Cc1ccc3c(c1)OCO3)O2	none (no result: N-glyco inh, dFosB activator, PvdQ inh)
COc1ccc(-c2cc3c(=O)n(CC(=O)NCc4ccc(Cl)cc4)ncn3n2)cc1	none
CO[C@@H]1CN(C)C(=O)c2cc(NC(=O)c3ccc4c(c3)OCO4)ccc2OC[C@@H](C)NC[C@@H]1C	none (no result: N-glyco inh, dFosB activator, PvdQ inh)
O=C(NCCOc1ccccc1)c1cc([N+](=O)[O-])ccc1N1CCOCC1	F508del corr 12
Nc1nc(COc2ccccc2C=O)nc(Nc2ccccc2)n1	dFosB activator 59 (no result: RAD54 branch)
